Each structure is given as a SMILES string.

The target of the experiment is Pro-neuregulin-1, membrane-bound isoform (Homo sapiens) (UniProt Q02297). Briefly: small molecules binding neuregulin-1 protein – biochemical, small-molecule microarray, fluorescence 635/667, psychiatric disease protein project, primary screen (AID 1075).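 Note: score combines 667 nm spot fluorescence with signal to noise.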 The following applies: NRG1 binding, 635 nm fluorescence, higher = more signal.
Chain of Pro-neuregulin-1, membrane-bound isoform (Homo sapiens) (Q02297 whole entry, looked up, canonical isoform): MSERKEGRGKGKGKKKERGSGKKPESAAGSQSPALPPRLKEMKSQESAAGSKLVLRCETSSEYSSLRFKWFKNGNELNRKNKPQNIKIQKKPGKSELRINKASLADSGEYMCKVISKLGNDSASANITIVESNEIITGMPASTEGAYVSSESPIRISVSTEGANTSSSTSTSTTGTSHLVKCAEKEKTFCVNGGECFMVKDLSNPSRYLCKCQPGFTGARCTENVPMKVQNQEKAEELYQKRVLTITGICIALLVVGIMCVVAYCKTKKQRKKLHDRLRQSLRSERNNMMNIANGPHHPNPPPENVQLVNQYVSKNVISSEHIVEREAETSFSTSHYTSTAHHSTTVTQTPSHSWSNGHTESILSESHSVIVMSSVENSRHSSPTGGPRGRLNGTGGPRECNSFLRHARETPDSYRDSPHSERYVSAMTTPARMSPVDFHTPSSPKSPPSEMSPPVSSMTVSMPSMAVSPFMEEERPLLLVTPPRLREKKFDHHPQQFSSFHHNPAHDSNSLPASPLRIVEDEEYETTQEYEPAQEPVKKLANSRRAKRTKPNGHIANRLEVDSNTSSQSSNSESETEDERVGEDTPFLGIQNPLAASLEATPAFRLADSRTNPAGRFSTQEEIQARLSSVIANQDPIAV
For `C=C(/C(=C/C[C@H](OC(C)=O)c1ccccc1OCCO)c1cc(C(=O)OC)ccc1OC)C(C)C`, the composite z-score was 0.0648.
For `C[N+](C)(C)CCCC[C@@H]1NC(=O)[C@H]2C[C@@H](C(=O)NCCCCCCN)[C@@H](c3ccc(O)cc3)N2C1=O` the value was 1.99; for `COc1ccccc1CN1C(=O)c2ccccc2[C@](Cc2ccccc2I)(C(=O)NCC(F)(F)F)[C@@H]1c1ccc(CO)cc1`, 1.51; for `O=C(NCc1ccccc1)[C@@H]1c2ccccc2C(=O)N(Cc2ccccc2C(F)(F)F)[C@H]1c1ccc(CO)cc1`, 0.48.
For `COC(=O)[C@H](Cc1ccccc1)N1CC(/C=C/C2CC2)=C[C@H]1[C@H](O)Cc1ccccc1` the value was 0.821; for `CCOC(=O)C1=CC[C@@H](c2ccc(OCc3ccccc3)c(OC)c2)N(S(=O)(=O)c2ccc(C)cc2)[C@H]1c1ccc(SC)cc1`, 0.876.
In the case of `COc1cccc(/C=C/C=O)c1`, the composite z-score is -0.437.
As for `CC(=O)NCCCC[C@@H]1NC(=O)[C@H]2C[C@@H](C(=O)NCCCC[N+](C)(C)C)[C@@H](c3cccc(OCCO)c3)N2C1=O`, the figure is 0.4.
As for `O=C1C2C=CC(C(O)c3ccccc3)N(Nc3ccccc3F)C2C(=O)N1c1ccccc1` (centres undefined), the figure is 0.801; as for `CCOC(=O)C[C@H]1[C@H](OC(=O)c2ccccc2-c2ccccc2)[C@@H](NC(=O)c2ccc(-c3ccccc3)cc2)c2cc(OCCCO)ccc2N1C(=O)c1ccc2ccccc2n1`, 0.789; as for `CO[C@]12C=C(Br)[C@@H](C[C@@H]1c1cccc(C)c1)[C@@]1(CO1)C2=O`, 0.518.
As for `[N-]=[N+]=Nc1ccccc1[C@@H]1OC(c2ccc(OCCCO)cc2)=N[C@]1(Cc1ccccc1)C(=O)NCC(O)CO` (some centres undefined), the figure is 1.66.
Compound `COc1ccc([Si](C)(C)[C@@H]2[C@@H](CCn3cc([C@H](O)c4ccccc4)nn3)O[C@]3(C(=O)N(Cc4ccc(N5CCC5=O)cc4)c4ccccc43)[C@H]2C)cc1` showed a composite z-score of 0.189.
As for `C=CCC(OC(C)=O)[C@@H]1[C@@H](N(Cc2ccc(-c3cccc(C(F)(F)F)c3)o2)C(=O)c2ccc(C)cc2)c2cc(OCCCO)ccc2N1C(=O)c1ccc2ccccc2c1` (some centres undefined), the figure is -0.0678; as for `C=CCC(OC(C)=O)[C@@H]1[C@@H](N(Cc2cccc3ccccc23)C(=O)Cc2ccc(F)cc2)c2cc(OCCCO)ccc2N1C(=O)c1ccc2ccccc2n1` (some centres undefined), 0.0429.
As for `C[C@H]1NC(=O)[C@@]23C(=O)N[C@@H](Cc4ccccc4)C2[C@H](C)[C@@]2(C)O[C@H]2C3/C=C/C/C=C\CNC(=O)[C@H](Cc2ccccc2)NC1=O` (some centres undefined), the figure is 1.4; as for `CCCCCCCCCCC(O)C1C=CC2C(=O)N(C)C(=O)C2N1Nc1ccc([N+](=O)[O-])cc1[N+](=O)[O-]` (centres undefined), 1.12; as for `NCCCCCCNC(=O)[C@@H]1C[C@@H]2C(=O)N[C@@H](CCCCN)C(=O)N2[C@@H]1c1cccc(OCCO)c1`, 2.53.
Regarding `N#Cc1ccc(C(O)C2C=CC3C(=O)N(c4ccccc4)C(=O)C3N2Nc2ccccc2)cc1` (centres undefined), the composite z-score is 1.19.
As for `CC1=C([C@H](O)CCc2ccccc2)[C@H](CO)[C@@H]2C(=O)N(C)C(=O)[C@@H]2C1`, the figure is 0.174.
For `CCOC(=O)C1=CC[C@@H](c2cccc(Cl)c2)N(S(=O)(=O)c2ccc(C)cc2)C1` the value was 1.31; for `COCCOC(=O)N1C(=O)[C@@]2(c3cc(C#Cc4ccc(OC)cc4)ccc31)[C@H](C(=O)Nc1nc3ccccc3s1)[C@H]1C(=O)O[C@H](c3ccccc3)[C@H](c3ccccc3)N1[C@@H]2c1ccc(O)cc1`, 1.19.
For `COc1ccc(C#Cc2ccc3c(c2)[C@]2(C(=O)N3)[C@H](c3ccc(O)cc3)N3[C@H](c4ccccc4)[C@H](c4ccccc4)OC(=O)[C@H]3[C@@H]2C(=O)O)cc1`, the composite z-score worked out at 0.555.
As for `CC(C)C[C@@H]1NC(=O)[C@@H]2C[C@H](C(=O)NCCCCCN)[C@H](c3ccc(O)cc3)N2C1=O`, the figure is 1.26.
Compound `CN1C(=O)C2C=CC(C(O)c3ccc(F)cc3)N(Nc3ccccc3)C2C1=O` (centres undefined) came in with a composite z-score of 1.35.
Consider `CCC[C@@H]1C[C@@]1(CCC)[C@@H](NC(=O)OCc1ccccc1)c1ccc(-c2ccccc2)cc1`, for which the composite z-score is -0.271.
The compound `COc1ccc(NC(=O)O[C@H]2[C@H](OC(=O)Nc3ccccc3)[C@H](OC(=O)Nc3ccccc3)[C@@H](OC)O[C@@H]2CO)cc1` yielded a composite z-score of 1.61.
For `CC(C)[Si](C#C[Si](C(C)C)(C(C)C)C(C)C)(O[C@H](C)c1cn([C@H](CO)Cc2ccccc2)nn1)C(C)C` the value was 0.183; for `[N-]=[N+]=NCc1ccccc1[C@@H]1OC(c2ccc(OCCCO)cc2)=N[C@]1(CCS(=O)(=O)c1ccccc1)C(=O)NCC(O)CO` (some centres undefined), 2.

These data come from PubChem BioAssay.
